Read-out in test [1]: Collagen IV, COL4A1 (gene 1282)
Nature of the test: BSK_MyoF_CollagenIV: BioMAP Diversity Plus: MyoF Assay for Collagen IV Biomarker Activity (AID 2284247). The settings on record: primary human lung fibroblasts. The essentials:
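Primary human lung fibroblasts were exposed to test chemicals and sampled 24 h after dosing. Collagen IV levels were measured by ELISA and fitted in the positive direction against DMSO as negative control and baseline.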

Read-out in test [2]: Plasminogen activator inhibitor-1 (PAI1), SERPINE1 (gene 5054)
Nature of the test: BSK_MyoF_PAI1: BioMAP Diversity Plus: MyoF Assay for Plasminogen activator inhibitor-1 (PAI1) Biomarker Activity (AID 2284256).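 As to outcome: PAI-1 protein level measured by ELISA in fibroblast cultures; PAI-1 read 24 h after compound addition.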 Conditions: primary human lung fibroblasts. The gist of the method:
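Human lung fibroblasts (MyoF system) were exposed to test chemicals for 24 h, then PAI-1 was quantified by ELISA. Activity was fitted in the positive (signal-gain) direction relative to DMSO vehicle as baseline.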

Read-out in test [3]: Interleukin-8 (IL8), CXCL8 (gene 3576)
Nature of the test: BSK_MyoF_IL8: BioMAP Diversity Plus: MyoF Assay for Interleukin-8 (IL8) Biomarker Activity (AID 2284261). Conditions: primary human lung fibroblasts. The gist of the method: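 IL-8 quantified by ELISA after 24 h compound exposure of primary human lung fibroblasts. SRB staining of parallel cultures flagged cytotoxicity; DMSO served as baseline.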

Read-out in test [4]: Matrix Metallopeptidase 1 (MMP1), MMP1 (gene 4312)
The experiment in a line: BSK_MyoF_MMP1: BioMAP Diversity Plus: MyoF Assay for Matrix Metallopeptidase 1 (MMP1) Biomarker Activity (AID 2284268). Conditions: primary human lung fibroblasts. The essentials:
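Human lung fibroblasts (MyoF system) exposed to chemical for 24 h in 96-well format; MMP1 biomarker quantified by ELISA, with activity fitted in the positive direction relative to DMSO baseline.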

Read-out in test [5]: TIMP metallopeptidase inhibitor 1 (TIMP1), TIMP1 (gene 7076)
Nature of the test: BSK_MyoF_TIMP1: BioMAP Diversity Plus: MyoF Assay for TIMP metallopeptidase inhibitor 1 (TIMP1) Biomarker Activity (AID 2284269). The settings on record: primary human lung fibroblasts. The essentials: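 ELISA quantified TIMP-1 levels after 24 h dosing of primary human lung fibroblasts, with DMSO as baseline. Parallel SRB total protein staining (0.1% SRB after TCA fixation, 560 nm) flagged overt cytotoxicity.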

Read-out in test [6]: Monokine induced gamma interferon (MIG), CXCL9 (gene 4283)
Nature of the test: BSK_KF3CT_MIG: BioMAP Diversity Plus: KF3CT Assay for Monokine induced gamma interferon (MIG) Biomarker Activity (AID 2284248). The settings on record: primary human keratinocytes with fibroblasts. The gist of the method: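 Parallel cultures were stained with SRB (560 nm) to check cytotoxicity. MIG was quantified by ELISA in a primary human skin keratinocyte/fibroblast co-culture 24 h post-dosing, with gain of signal fitted relative to DMSO.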

Read-out in test [7]: Collagen I, COL1A1 (gene 1277)
The experiment in a line: BSK_hDFCGF_CollagenI: BioMAP Diversity Plus: hDFCGF Assay for Collagen I Biomarker Activity (AID 2284250). Conditions: primary human foreskin fibroblasts. The essentials:
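Primary human foreskin fibroblasts (hDFCGF system) exposed to chemical for 24 h; Collagen I measured by ELISA. Activity fitted in the positive direction relative to DMSO baseline, with SRB total-protein staining in parallel cultures for overt cytotoxicity.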

Read-out in test [8]: Interferon-inducible T-cell alpha chemoattractant (ITAC), CXCL11 (gene 6373)
Nature of the test: BSK_hDFCGF_ITAC: BioMAP Diversity Plus: hDFCGF Assay for Interferon-inducible T-cell alpha chemoattractant (ITAC) Biomarker Activity (AID 2284251). The settings on record: primary human foreskin fibroblasts. The gist of the method:
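Fibroblasts (human foreskin, primary) are treated with chemical, cultured 24 h, then assayed for I-TAC by ELISA. Overt toxicity is checked in parallel cultures by sulforhodamine B staining of total protein at the same time point.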

Read-out in test [9]: Interleukin-8 (IL8), CXCL8 (gene 3576)
The experiment in a line: BSK_KF3CT_IL8: BioMAP Diversity Plus: KF3CT Assay for Interleukin-8 (IL8) Biomarker Activity (AID 2284254). Conditions: primary human keratinocytes with fibroblasts. The gist of the method: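 IL-8 by ELISA in primary human skin co-culture (keratinocytes plus fibroblasts) 24 h post-dose, DMSO as baseline. Cytotoxicity assessed in parallel by sulforhodamine B total-protein staining.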

Read-out in test [10]: Intercellular Adhesion Molecule 1 (ICAM1), ICAM1 (gene 3383)
The experiment in a line: BSK_BE3C_ICAM1: BioMAP Diversity Plus: BE3C Assay for Intercellular Adhesion Molecule 1 (ICAM1) Biomarker Activity (AID 2284278).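 Also: cell-surface ICAM-1 protein level quantified by ELISA.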 The settings on record: primary human bronchial epithelial cells. The gist of the method: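 Primary human bronchial epithelial cells were exposed to compound for 24 h, after which cell-surface ICAM-1 was quantified by ELISA. Activity was fitted in the gain-of-signal direction against DMSO as negative control and baseline.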

Values joined by “and” are separate entries in the source; they are usually repeats but may differ in a detail not shown here. Identical values can stand only once. Active and inactive are the calls of the source. The calls were made as follows: active = hit-call score of the fitted dose curve at least 0.9, where 1 is the maximum; inactive = score below 0.9.

Drawing on PubChem BioAssay (EPA / NIEHS), this text covers AC50 and outcome for 25 compounds.

For orientation: AC50 means the midpoint of the concentration-response curve, whichever way the signal moves.

On to `CN(CCOc1ccc(CC2SC(=O)NC2=O)cc1)c1ccccn1` (stereo not given), for which the AC50 was 0.111 µM (active) in test [1], 0.0541 µM (active) in test [2] and 20 µM (active) in [4]. In addition, the outcome in test [3] and in test [5] was inactive.

On to `OC[C@H]1O[C@H](O[C@]2(CCl)O[C@H](CCl)[C@@H](O)[C@@H]2O)[C@H](O)[C@@H](O)[C@H]1Cl`, for which the outcome in test [6], in test [7], in test [8], in test [9] and in test [10] was inactive.

Turning to `CC(C)Oc1ccccc1O`, the result in test [1], in test [2], in [3], in [4] and in test [5] was inactive.

For `CCC(=O)OCc1ccccc1`, the result in [6], in test [7], in [8], in test [9] and in test [10] was inactive.

`Nc1cc([N+](=O)[O-])ccc1O`: the outcome in test [6], in test [7], in [8], in test [9] and in [10] was inactive.

Take `COc1cc(C=O)ccc1OC(=O)C(C)C`: the result in [6], in test [7], in test [8], in test [9] and in test [10] was inactive.

For `CC(C)c1ccc(C(C)C)cc1`, the result in test [1], in [2], in test [3], in [4] and in test [5] was inactive.

In the case of `C=C(C)C(=O)O[C@H]1C[C@@H]2CC[C@@]1(C)C2(C)C`, the AC50 in test [1] is 25 µM (active); in [2] it was 29.5 µM (active); in test [5] it was 32.3 µM (active). In addition, the outcome in [3] and in [4] was inactive.

Take `Cc1cc(C2(c3cc(C)c(O)cc3C)OS(=O)(=O)c3ccccc32)c(C)cc1O`: the result in test [6], in test [7], in test [8], in [9] and in test [10] was inactive.

`CC[Si](OC(C)=O)(OC(C)=O)OC(C)=O`: the outcome in test [6], in test [7], in test [8], in test [9] and in [10] was inactive.

For the compound `OC1OC[C@@H](O)[C@H](O)[C@H]1O` (stereo not given in full), the result in [6], in [7], in [8], in test [9] and in test [10] was inactive.

Regarding `CC(=O)Nc1ccccc1O`, the outcome in test [1], in [2], in [3], in test [4] and in test [5] was inactive.

Regarding `CC(=O)OCCC(C)CC(C)(C)C` (stereo not given), the outcome in [6], in [7], in test [8], in test [9] and in test [10] was inactive.

As for `O=C(O)c1cn(-c2ccc(F)cc2)c2cc(N3CCNCC3)c(F)cc2c1=O`, the result in test [1], in test [2], in [3], in test [4] and in test [5] was inactive.

On to `c1ccc2sc(SN(C3CCCCC3)C3CCCCC3)nc2c1`, for which the outcome in [1], in test [2], in test [3] and in test [5] was inactive. In addition, in test [4], the AC50 was 6.26 µM (active).

For the compound `C=C[Si](OCC)(OCC)OCC`, the outcome in [1], in test [2], in test [3], in test [4] and in test [5] was inactive.

For the compound `C[C@H]1C[C@@H]2[C@H]([C@@H](O)C[C@@]3(C)[C@H]2CC[C@]3(O)C(=O)CO)[C@@]2(C)C=CC(=O)C=C12`, the result in test [6], in [7], in test [8], in test [9] and in test [10] was inactive.

Regarding `C=CCOC(=O)CCC1CCCCC1`, the result in [6], in [7], in test [8], in [9] and in test [10] was inactive.

As to `CC(=O)/C=C/C1=C(C)CCCC1(C)C`, the outcome in [1], in test [2], in test [3], in test [4] and in test [5] was inactive.

On to `N#Cc1ccc(CC(=NNC(=O)Nc2ccc(OC(F)(F)F)cc2)c2cccc(C(F)(F)F)c2)cc1`, for which the outcome in [1], in [2], in [3], in test [4] and in test [5] was inactive.

For `c1ccc2c(c1)c1cccc3ccc4cccc2c4c31`, the AC50 in test [1] is 0.0413 µM (active); in test [2], 0.016 µM (active). In addition, the outcome in test [3], in test [4] and in test [5] was inactive.

Regarding `CC(=O)[C@H]1CC[C@H]2[C@@H]3CC=C4C[C@@H](O)CC[C@]4(C)[C@H]3CC[C@]12C`, the result in test [6], in test [8], in test [9] and in [10] was inactive. Also, in test [7], the AC50 is 5.65 µM (active) and 9.87 µM (active).

As for `BrC1CCC(Br)C(Br)CCC(Br)C(Br)CCC1Br` (stereo not given), the outcome in [1], in test [2], in test [3] and in [5] was inactive. For the same compound, the AC50 in test [4] is 3.29 µM (active).

As to `O=C(O)C[C@H](O)C[C@H](O)/C=C/c1c(C2CC2)nc2ccccc2c1-c1ccc(F)cc1`, the outcome in [1] and in [5] was inactive. Also, the AC50 is 5 µM (active) in test [2], 1.1 µM (active) in [3] and 0.498 µM (active) in test [4].

As for `NCCNCCN`, the outcome in test [6], in [7], in [8], in [9] and in test [10] was inactive.
